High-throughput results: PubChem BioAssay, several laboratories
Most compounds without a hit are left out; they make up all but 5.4% or so of the library.
Calb FLC: C. albicans growth inhibition with fluconazole, primary screen, CaCi-2 strain, Alamar Blue fluorescence; growth inhibition, % (concentration not given with the values); C. albicans CaCi-2 (fluconazole-resistant clinical isolate) + fluconazole, 48 h; hit rate 0.57% among 300,000;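 active means growth inhibition above about 58% in most replicates, limit read from the data, passing the limit was not always enough; inconclusive means exactly half the replicates above a set limit; inactive means most replicates below a set limit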;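 further: all wells also contain fluconazole at 8 µg/ml as a sub-toxic cotreatment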
CSC inhib: cancer stem cell viability inhibitors, primary screen, luminescence; AID 2717, 2010; hit rate 1.1% among 300,000; cancer stem cell-like cells viability; inhibition, % at 7.5 µM; in the data active means inhibition above about 75%; inconclusive means no clear call, values can overlap the other calls; tested in HMLE shEcad cells
SKKanGAS inh: S. pyogenes SKKanGAS growth inhibitors in kanamycin, primary screen, streptokinase expression inhibitor project, SKKanGAS strain, BacTiter-Glo luminescence; 6 h; inhibition, % at 7.5 µM; hit rate 1.3% among 300,000; AID 1662, 2009;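 active means mean replicate score, as percent of positive control median, at least 50; inconclusive means mean below 50 but one replicate at or above 50; inactive means mean and every replicate below 50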;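 further: strain carries kanamycin resistance gene driven by streptokinase promoter and grows in 40 µg/ml kanamycin; loss of luminescence reflects streptokinase promoter inhibition or plain growth inhibition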
Beta cell apopt: inhibitors of cytokine-induced beta cell apoptosis, primary screen, luminescence | INS-1E cytokine-induced death, ATP luminescence, 48 h; percent of positive-control rescue, neutral wells zero | protection from apoptosis, % (concentration not given with the values) | hit rate 0.8% among 300,000 | AID 435005, 2010;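 active means Every replicate reaches about 75%, or at least half do and their mean reaches it too, limit read from the data; inconclusive means At least half of replicates reach the limit but their mean does not; inactive means Under half of replicates reach the limit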;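 further: higher means more ATP so stronger rescue from cytokine killing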
Mdm2-MdmX inh: inhibitors of human Mdm2-MdmX association, primary screen, cell-based, luminescence, split luciferase, SaOS-2, uHTS; Protein Mdm4 (Homo sapiens) + E3 ubiquitin-protein ligase Mdm2 (Homo sapiens), …; SaOS-2 split-luciferase Mdm2/MdmX complementation; inhibition, % at 8 µM; hit rate 3% among 330,000;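 active means inhibition of at least 50% at 8 µM in the primary screen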
Target sequence (O15151 whole entry, looked up): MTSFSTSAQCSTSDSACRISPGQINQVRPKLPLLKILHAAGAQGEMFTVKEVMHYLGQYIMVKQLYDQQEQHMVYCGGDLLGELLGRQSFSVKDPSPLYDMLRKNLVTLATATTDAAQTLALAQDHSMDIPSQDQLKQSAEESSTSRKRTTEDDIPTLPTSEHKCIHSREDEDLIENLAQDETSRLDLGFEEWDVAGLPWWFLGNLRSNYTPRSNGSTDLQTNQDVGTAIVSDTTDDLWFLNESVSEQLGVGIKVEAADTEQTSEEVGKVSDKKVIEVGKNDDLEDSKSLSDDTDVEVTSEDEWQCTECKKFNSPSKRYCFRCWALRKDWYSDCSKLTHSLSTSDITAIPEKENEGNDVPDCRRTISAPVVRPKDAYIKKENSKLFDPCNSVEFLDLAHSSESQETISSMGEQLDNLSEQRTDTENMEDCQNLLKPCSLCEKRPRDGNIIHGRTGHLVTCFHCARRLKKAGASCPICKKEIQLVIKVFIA
Target sequence (Q00987 whole entry, looked up): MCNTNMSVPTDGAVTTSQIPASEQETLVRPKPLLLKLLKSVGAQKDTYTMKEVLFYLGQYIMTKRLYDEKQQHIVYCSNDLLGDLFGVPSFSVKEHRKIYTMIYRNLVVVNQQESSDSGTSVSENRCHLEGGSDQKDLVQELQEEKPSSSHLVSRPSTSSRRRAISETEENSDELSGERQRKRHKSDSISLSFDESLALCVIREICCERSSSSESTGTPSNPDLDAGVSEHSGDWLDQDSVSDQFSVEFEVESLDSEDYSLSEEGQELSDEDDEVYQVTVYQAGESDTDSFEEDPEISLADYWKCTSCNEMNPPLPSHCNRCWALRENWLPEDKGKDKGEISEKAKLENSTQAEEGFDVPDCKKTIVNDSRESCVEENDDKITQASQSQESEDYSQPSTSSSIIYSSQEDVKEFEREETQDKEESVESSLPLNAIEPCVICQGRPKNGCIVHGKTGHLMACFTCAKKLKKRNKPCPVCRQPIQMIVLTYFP
MPTP block: mitochondrial permeability transition pore inhibitors, primary screen, biochemical, isolated mouse mitochondria, absorbance; Ca2+ swelling absorbance, 30 min; inhibition, % at 10 µM; hit rate 1.4% among 360,000;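 active means inhibition of 50% or more, scaled per plate between neutral and stimulator controls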
Rh123 counter: fluorescence retest of MPTP screen hits in isolated mitochondria, single concentration | shares compounds with MPTP block | membrane potential, Rhodamine 123 fluorescence | inhibition, % at 10 µM | hit rate 78% among 5,000 | AID 624504, 2012; in the data active means inhibition above about 22%
MPTP swell DR: mitochondrial permeability transition pore inhibitors, dose response, biochemical, absorbance, uHTS hits. shares compounds with MPTP block. isolated mitochondria swelling. IC50, µM. AID 651561, 2012. hit rate 58% among 780; in the data active means IC50 below about 20 µM
MPTP counter DR: fluorescent counter-screen in isolated mitochondria, dose response, counter-screen for MPTP inhibitor project, biochemical, fluorescence, uHTS hits | hit rate 49% among 780 | isolated mitochondria counterscreen, fluorescence read-out | shares compounds with MPTP block | IC50, µM; in the data active means IC50 below about 80 µM
A number is an active result; n = inactive; u = inconclusive; x = no result given.

SMILES	Calb FLC	CSC inhib	SKKanGAS inh	Beta cell apopt	Mdm2-MdmX inh	MPTP block	Rh123 counter	others
COc1ccc(Cl)cc1NC(=O)c1ccccc1C	n	n	n	n	n	n	x
S=C(NCCSCc1ccc(Cl)cc1)Nc1ccccc1	n	n	n	n	n	68	97
COc1ccccc1CNc1nc(NCc2ccccc2)nc2ccsc12	x	x	x	x	x	74.1	95.2
CC(=O)[C@H]1CC[C@H]2[C@@H]3C[C@H](C)C4=CC(=O)CC[C@]4(C)[C@H]3[C@@H](O)C[C@]12C	n	n	n	n	n	n	x
O=C(NNc1ccc([N+](=O)[O-])cc1)c1ccccc1F	x	x	x	x	x	n	x
COc1ccc(CCC(=O)Nc2ccc(Cl)c(S(=O)(=O)N3CCCC3)c2)cc1	n	n	n	n	n	96.3	85.0
CC(C)(C)c1cc(C(=O)NC2CC2)n(Cc2ccc(F)cc2)n1	n	n	n	n	n	n	x
CC1(C(=O)Nc2cccc3cccnc23)CCN1Cc1csc2ccccc12 (configuration not stated)	x	x	x	x	x	n	x
O=C(Nc1ccc(S(=O)(=O)N2CCOCC2)cc1)c1cccs1	n	n	n	n	n	n	x
Cc1ncc([N+](=O)[O-])n1CCOC(=O)Nc1ccc([N+](=O)[O-])cc1	n	n	n	n	n	77	71
CCc1ccccc1NC(=O)c1cc(-c2cccc(O)c2)on1	n	n	n	n	n	102	n	MPTP swell DR=2.1;MPTP counter DR=n
CCCOc1ccc(C(=O)Nc2nc(C)c(Cc3ccc4c(c3)OCO4)s2)cc1	n	n	n	n	n	n	x
Nc1nnc(CC(=O)N/N=C/c2cccc([N+](=O)[O-])c2)s1	n	n	n	n	n	n	x
CCCCOc1ccc(CSCCN=C(N)N)cc1	n	x	n	x	n	72	n	MPTP swell DR=4.3;MPTP counter DR=24
CC(=O)NC(=S)Nc1ccc(S(=O)(=O)Nc2ncccn2)cc1	n	n	n	n	n	n	x
Cc1cc(C(=O)NCc2cc(F)cc3c2OCOC3)nn1C	n	n	n	x	n	n	x
CCCCn1c2c(c(=N)c3c1CCC3)CCC2	x	n	x	n	n	n	x
CC(C)OCCCNC(=O)c1cc2c(=O)n(C)c3ccccc3c2n1C	n	n	n	n	n	n	x
Cc1ccc(OCCNS(=O)(=O)c2ccc(N3CCCC3=O)cc2)cc1C	n	n	n	n	n	104	92
Cc1oc2c(O)c(O)ccc2c(=O)c1-c1cnn(-c2ccccc2)c1	n	n	n	n	n	n	x
CN1C(=O)C(=O)N(c2cccc(C(F)(F)F)c2)C1=O	n	n	n	x	n	n	x
O=C(NCc1ccncc1)c1ccc(Oc2ccccc2)cc1	n	n	n	n	n	76	39
Cc1cc(C)c(C#N)c(SCCS(=O)(=O)c2ccc(C(C)(C)C)cc2)n1	n	n	n	n	n	61	20
COc1ccc(-c2cc(C(F)(F)F)nc(SCCC(=O)NCc3ccccc3)n2)cc1	n	n	n	n	n	59.6	n	MPTP swell DR=n;MPTP counter DR=n
COc1ccc(N2CCOCC2)c(NC(=O)COc2cccc(C)c2)c1	x	n	n	n	n	n	x
SMILES	Calb FLC	CSC inhib	SKKanGAS inh	Beta cell apopt	Mdm2-MdmX inh	MPTP block	Rh123 counter	others
O=[N+]([O-])c1cc(CS(=O)(=O)Oc2ccc(Cl)cc2)c(O)c([N+](=O)[O-])c1	n	n	n	x	n	74	59
O=C(COc1ccc(Cl)cc1)Nc1ccc(Cc2ccncc2)cc1	n	n	n	x	n	75	72
COc1cccc(NC(=O)NC2(C(F)(F)F)Oc3ccccc3O2)c1	n	n	n	n	n	96.7	83.4
CCOc1ccc(CCn2c(-c3ccco3)nc3ccccc3c2=O)cc1OCC	n	n	n	n	n	n	x
CCOC(=O)c1cnc(-n2nc(C)cc2C)nc1Oc1ccc(C#N)cc1	n	n	n	n	n	n	x
Cc1onc(-c2ccccc2)c1C(=O)NC(=S)NNC(=O)c1ccccc1O	n	n	87	85	n	95	n
CCCc1cnc(N2CCN(C(=O)c3c(-c4ccccc4)noc3C)CC2)nc1	n	n	n	n	n	n	x
O=c1oc2ccccc2c(Nc2ccc(Cl)cc2)c1[N+](=O)[O-]	n	n	n	n	n	56	83
Cc1cc(N)n(-c2ccccc2C)n1	n	n	n	n	n	n	x
O=C(NC(NC(=S)N1CCOCC1)C(Cl)(Cl)Cl)c1ccc(Cl)cc1 (configuration not stated)	n	n	n	n	n	67	83
CC(NC(=S)NC1CCC(C(C)(C)C)CC1)c1ccccc1 (configuration not stated)	n	n	81	n	n	55	87
Cc1cc2c(NC(=O)Nc3ccccc3)cccc2nn1	n	n	n	n	n	n	x
CC1(C)CC(=O)C(C2C3=C(CC(C)(C)CC3=O)Oc3c(Br)cc(Br)cc32)=C(O)C1 (configuration not stated)	n	n	56	n	n	82	95
COc1cc(OC)c(NC(=O)c2cc3ccccc3cc2O)cc1Cl	x	x	x	x	x	90	33
Cc1ccccc1NC(=O)c1sc(NC(=O)COc2ccccc2)c(C#N)c1C	n	n	n	n	n	54	75
O=C(COc1ccc2ccccc2c1)Nc1ccc(Cc2ccncc2)cc1	n	x	n	x	n	94	88
Fc1cc(F)c(C2SCCN2C(=S)Nc2cccc(C(F)(F)F)c2)c(F)c1 (configuration not stated)	n	n	50	n	n	74	93
CSc1ccc(CN2C(=O)C(F)(F)Oc3c(C(C)=O)cccc32)cc1	x	x	x	x	x	74	75
COc1cc(CCN=Cc2cc(Cl)cc(Cl)c2O)c([N+](=O)[O-])cc1OC	x	x	x	x	x	n	x
COc1ccc(NC(=O)NCCCN2CCN(c3cc(C)ccc3C)CC2)cc1	n	n	n	n	n	82	n	MPTP swell DR=15;MPTP counter DR=39
CCOC(=O)c1c(C)[nH]c(O)c1C=Nc1ccc(C(F)(F)F)cc1	n	n	n	n	n	n	x
COc1cc(NC(=O)c2cc(-c3cccc(O)c3)on2)cc(OC)c1OC	n	n	n	n	n	110	n	MPTP swell DR=2.6;MPTP counter DR=n
CN(C)CCNc1oc(COc2ccc(-c3ccccc3)cc2)nc1C#N	n	n	n	n	n	75	n	MPTP swell DR=5.9;MPTP counter DR=54
Cc1sc(NC(=O)CN2CCCC2)nc1-c1ccc2c(c1)CCN2C(=O)c1cccc(F)c1	n	n	n	x	n	59	n	MPTP swell DR=n;MPTP counter DR=35
